From PubChem BioAssay (NCATS)
Records with an inconclusive call do not appear. The source made the active and inactive calls. Calls follow the shape of the dose curve; as a rule, active = well fitted inhibition curve with a large enough effect; inconclusive = small, poorly fitted or top-dose-only effect; inactive = flat fitted curve, though single readings scatter.

What was measured:
[1] = qHTS profiling for inhibitors of Plasmodium falciparum proliferation (AID 504749);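 also: 0% = DMSO vehicle and full inhibition = artemisinin control; nearly all actives have a fitted effect of over 60% in size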; settings: P. falciparum in erythrocytes, SYBR Green DNA, 72 h, at 28.7 µM (top of the series)
Outline: (§1)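 Parasite proliferation within erythrocytes, 72 h exposure. Endpoint: SYBR Green I fluorescence after overnight lysis at room temperature. Controls: 0.29 uM artemisinin, DMSO.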

3D7 = assay: as above; settings: P. falciparum in erythrocytes, SYBR Green DNA, 72 h; series mostly up to 28.7 µM
Outline: as §1

7G8 = assay: as above; settings: P. falciparum in erythrocytes, SYBR Green DNA, 72 h; series mostly up to 28.7 µM
Outline: as §1

AA1029 = assay: as above; settings: P. falciparum in erythrocytes, SYBR Green DNA, 72 h; series mostly up to 28.7 µM
Outline: as §1

AS120 = assay: as above; settings: P. falciparum in erythrocytes, SYBR Green DNA, 72 h; series mostly up to 28.7 µM
Outline: as §1

ATS189 = assay: as above; settings: P. falciparum in erythrocytes, SYBR Green DNA, 72 h; series mostly up to 28.7 µM
Outline: as §1

ATS95 = assay: as above; settings: P. falciparum in erythrocytes, SYBR Green DNA, 72 h; series mostly up to 28.7 µM
Outline: as §1

C2A = assay: as above; settings: P. falciparum in erythrocytes, SYBR Green DNA, 72 h; series mostly up to 28.7 µM
Outline: as §1

CP185 = assay: as above; settings: P. falciparum in erythrocytes, SYBR Green DNA, 72 h; series mostly up to 28.7 µM
Outline: as §1

CP191 = assay: as above; settings: P. falciparum in erythrocytes, SYBR Green DNA, 72 h; series mostly up to 28.7 µM
Outline: as §1

CP192 = assay: as above; settings: P. falciparum in erythrocytes, SYBR Green DNA, 72 h; series mostly up to 28.7 µM
Outline: as §1

CP194 = assay: as above; settings: P. falciparum in erythrocytes, SYBR Green DNA, 72 h; series mostly up to 28.7 µM
Outline: as §1

CP201 = assay: as above; settings: P. falciparum in erythrocytes, SYBR Green DNA, 72 h; series mostly up to 28.7 µM
Outline: as §1

CCON=O
inactive: activity, negative = inhibition ([1]; parasite line A) -4.19% | activity, negative = inhibition ([1]; parasite line B) 0.895% | Potency (3D7) | Potency (7G8) | Potency (AA1029) | Potency (AS120) | Potency (ATS189) | Potency (ATS95) | Potency (C2A) | Potency (CP185) | Potency (CP191) | Potency (CP192) | Potency (CP194) | Potency (CP201)

O=C(OCCN1CCCCC1)C(O)(c1ccccc1)c1ccccc1
inactive: activity, negative = inhibition ([1]; parasite line A) 8.26% | activity, negative = inhibition ([1]; parasite line B) -1.95% | Potency (3D7) | Potency (7G8) | Potency (AA1029) | Potency (AS120) | Potency (ATS189) | Potency (ATS95) | Potency (C2A) | Potency (CP185) | Potency (CP191) | Potency (CP192) | Potency (CP194) | Potency (CP201)

Cn1sc(Cl)cc1=O
inactive: activity, negative = inhibition ([1]; parasite line A) 11.9% | activity, negative = inhibition ([1]; parasite line B) 7.44% | Potency (3D7) | Potency (7G8) | Potency (AA1029) | Potency (AS120) | Potency (ATS189) | Potency (ATS95) | Potency (C2A) | Potency (CP185) | Potency (CP191) | Potency (CP192) | Potency (CP194) | Potency (CP201)

O=CC=O
inactive: activity, negative = inhibition ([1]; parasite line A) 6.37% | activity, negative = inhibition ([1]; parasite line B) 0.163% | Potency (3D7) | Potency (7G8) | Potency (AA1029) | Potency (AS120) | Potency (ATS189) | Potency (ATS95) | Potency (C2A) | Potency (CP185) | Potency (CP191) | Potency (CP192) | Potency (CP194) | Potency (CP201)

S=C(S)N1CCNCC1
inactive: activity, negative = inhibition ([1]; parasite line A) 5.54% | activity, negative = inhibition ([1]; parasite line B) 4.75% | Potency (3D7) | Potency (7G8) | Potency (AA1029) | Potency (AS120) | Potency (ATS189) | Potency (ATS95) | Potency (C2A) | Potency (CP185) | Potency (CP191) | Potency (CP192) | Potency (CP194) | Potency (CP201)

CCC1(CC)C(=O)NC(=O)N(C)C1=O
inactive: activity, negative = inhibition ([1]; parasite line A) 7.69% | activity, negative = inhibition ([1]; parasite line B) -5% | Potency (3D7) | Potency (7G8) | Potency (AA1029) | Potency (AS120) | Potency (ATS189) | Potency (ATS95) | Potency (C2A) | Potency (CP185) | Potency (CP191) | Potency (CP192) | Potency (CP194) | Potency (CP201)

CC(=O)OO
inactive: activity, negative = inhibition ([1]; parasite line A) 5.76% | activity, negative = inhibition ([1]; parasite line B) 13% | Potency (3D7) | Potency (7G8) | Potency (AA1029) | Potency (AS120) | Potency (ATS189) | Potency (ATS95) | Potency (C2A) | Potency (CP185) | Potency (CP191) | Potency (CP192) | Potency (CP194) | Potency (CP201)

CC(C)(O)C1C2OC(=O)C1C1(O)CC3OC34C(=O)OC2C14C (stereo not drawn)
inactive: activity, negative = inhibition ([1]; parasite line A) 13.7% | activity, negative = inhibition ([1]; parasite line B) 0.0355% | Potency (3D7) | Potency (7G8) | Potency (AA1029) | Potency (AS120) | Potency (ATS189) | Potency (ATS95) | Potency (C2A) | Potency (CP185) | Potency (CP191) | Potency (CP192) | Potency (CP194) | Potency (CP201)

O=C1CC[C@@]2(O)C3Cc4ccc(O)c5c4C2(CCN3CC2CC2)[C@H]1O5 (stereo partly drawn)
inactive: activity, negative = inhibition ([1]; parasite line A) 9.65% | activity, negative = inhibition ([1]; parasite line B) 8.16% | Potency (3D7) | Potency (7G8) | Potency (AA1029) | Potency (AS120) | Potency (ATS189) | Potency (ATS95) | Potency (C2A) | Potency (CP185) | Potency (CP191) | Potency (CP192) | Potency (CP194) | Potency (CP201)

CCCCNCC(O)c1ccc(O)cc1 (stereo not drawn)
inactive: activity, negative = inhibition ([1]; parasite line A) -2.61% | activity, negative = inhibition ([1]; parasite line B) -2.79% | Potency (3D7) | Potency (7G8) | Potency (AA1029) | Potency (AS120) | Potency (ATS189) | Potency (ATS95) | Potency (C2A) | Potency (CP185) | Potency (CP191) | Potency (CP192) | Potency (CP194) | Potency (CP201)

[N-]=[N+]=CC(=O)OCC(N)C(=O)O (stereo not drawn)
inactive: activity, negative = inhibition ([1]; parasite line A) 3.54% | activity, negative = inhibition ([1]; parasite line B) -4.07% | Potency (3D7) | Potency (7G8) | Potency (AA1029) | Potency (AS120) | Potency (ATS189) | Potency (ATS95) | Potency (C2A) | Potency (CP185) | Potency (CP191) | Potency (CP192) | Potency (CP194) | Potency (CP201)

CC(=O)OC1CN2CCC1CC2 (stereo not drawn)
inactive: activity, negative = inhibition ([1]; parasite line A) -1.93% | activity, negative = inhibition ([1]; parasite line B) 13.1% | Potency (3D7) | Potency (7G8) | Potency (AA1029) | Potency (AS120) | Potency (ATS189) | Potency (ATS95) | Potency (C2A) | Potency (CP185) | Potency (CP191) | Potency (CP192) | Potency (CP194) | Potency (CP201)

O=[N+]([O-])c1cc(I)c(O)c(I)c1
inactive: activity, negative = inhibition ([1]; parasite line A) -8.29% | activity, negative = inhibition ([1]; parasite line B) -20.5% | Potency (3D7) | Potency (7G8) | Potency (AA1029) | Potency (AS120) | Potency (ATS189) | Potency (ATS95) | Potency (C2A) | Potency (CP185) | Potency (CP191) | Potency (CP192) | Potency (CP194) | Potency (CP201)

FC(F)OC(F)(F)C(F)Cl (stereo not drawn)
inactive: activity, negative = inhibition ([1]; parasite line A) 10.8% | activity, negative = inhibition ([1]; parasite line B) 14% | Potency (3D7) | Potency (7G8) | Potency (AA1029) | Potency (AS120) | Potency (ATS189) | Potency (ATS95) | Potency (C2A) | Potency (CP185) | Potency (CP191) | Potency (CP192) | Potency (CP194) | Potency (CP201)

C=CCN1CC[C@]23c4c5ccc(O)c4O[C@H]2[C@@H](O)C=C[C@H]3[C@H]1C5
inactive: activity, negative = inhibition ([1]; parasite line A) -14.2% | activity, negative = inhibition ([1]; parasite line B) 6.2% | Potency (3D7) | Potency (7G8) | Potency (AA1029) | Potency (AS120) | Potency (ATS189) | Potency (ATS95) | Potency (C2A) | Potency (CP185) | Potency (CP191) | Potency (CP192) | Potency (CP194) | Potency (CP201)

O=C1CCO1
inactive: activity, negative = inhibition ([1]; parasite line A) -3.97% | activity, negative = inhibition ([1]; parasite line B) -7.7% | Potency (3D7) | Potency (7G8) | Potency (AA1029) | Potency (AS120) | Potency (ATS189) | Potency (ATS95) | Potency (C2A) | Potency (CP185) | Potency (CP191) | Potency (CP192) | Potency (CP194) | Potency (CP201)

C[C@]12CCC(=O)C[C@@H]1CC[C@@H]1[C@@H]2CC[C@]2(C)[C@@H](O)CC[C@@H]12
inactive: activity, negative = inhibition ([1]; parasite line A) -12.4% | activity, negative = inhibition ([1]; parasite line B) 4.65% | Potency (3D7) | Potency (7G8) | Potency (AA1029) | Potency (AS120) | Potency (ATS189) | Potency (ATS95) | Potency (C2A) | Potency (CP185) | Potency (CP191) | Potency (CP192) | Potency (CP194) | Potency (CP201)
